According to PubChem BioAssay AID1014 (NMMLSC, 2008):
Calls of active or inactive are those of the source. No stated cut-off is given here; in the data, active means inhibition of mean fluorescence above about 33%; inactive means the rest.

Assay: blockers of bacterial quorum-sensing reporter fluorescence – flow cytometry, SAR analogs, SAR follow-up (AID 1014);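 further: Staphylococcus aureus RN6390 with RNAIII-GFP reporter stimulated by AIP; bacteria incubated with compound for 3 hours at 37 °C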
Details: at 20 µM, stronger effect = higher value; inhibition of percent positive cells: measured here: percent reporter-positive cells

SMILES | inhibition of mean fluorescence | inhibition of percent positive cells [%]
CCOC(=O)c1c(-c2cc(Cl)c(OC)c(Cl)c2)oc2ccc(O)cc12 | -4.9% (inactive) | -0.4
Cc1cc(C)cc(Nc2c(F)c(F)c(F)c(F)c2C(=O)O)c1 | 14% (inactive) | -0.2
Cc1cc(C)nc(Nc2ccccc2C(=O)O)n1 | 22.7% (inactive) | -0.8
CN1CCN(C(=O)C(=O)Nc2ccc3c(c2)OCO3)CC1 | -2.5% (inactive) | 0.1
Cc1nnc2c3ccccc3nc(Nc3ccccc3C(=O)O)n12 | 18.4% (inactive) | -0.2
